# Sampled rows, rich in hits. Any-hit rate of the full collection: about 4%.
# LMP1 NFkB inh: EBV LMP1-driven NF-kappaB luciferase reporter inhibitors, primary screen, cell-based, luminescence, single point. LMP1-induced NF-kappaB luciferase reporter cells. inhibition, % at 12.5 µM. 350,000 compounds, 0.69% hits. AID 504558, 2011; in the data active = inhibition above about 41%; inconclusive = no clear call, values can overlap the other calls;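 also: 0% = neutral control wells and 100% = reference inhibitor control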
# MITF act: activators of MITF-driven TRPM1 promoter reporter, primary screen, cell-based, SK-MEL-5, luciferase, single point; SK-MEL-5 TRPM1-promoter luciferase, 24 h; % of positive control, neutral wells = 0; AID 588334, 2011; activation, % at 12.5 µM; 300,000 compounds, 0.75% hits;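 active = mean activation of at least 80% with every replicate also reaching 80%; inconclusive = mean reaches 80% but some replicate falls short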;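 also: 0% = neutral control wells and 100% = parthenolide positive control wells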
# Wnt bcat act: Wnt/beta-catenin pathway activators, primary screen, cell-based, plate reader, single point; Wnt/beta-catenin reporter cell assay, activator; activation, % at 9.35 µM; 300,000 compounds, 1.2% hits; AID 743398, 2014; in the data active = activation above about 30%, passing the limit was not always enough; inconclusive = no clear call, values can overlap the other calls;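 also: 0% = neutral control wells and 100% = positive control wells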
# MITF TRPM1 inh: inhibitors of MITF-dependent TRPM1 promoter reporter, primary screen, cell-based, SK-MEL-5, single point, luciferase; AID 488899, 2010; inhibition, % at 12.5 µM; SK-MEL-5 TRPM1 promoter luciferase, 24 h; 330,000 compounds, 0.83% hits;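 active = mean inhibition across replicates of 60% or more, whatever share of single replicates reaches that level; inconclusive = some that reach 60%, reason not given; inactive = mean inhibition across replicates below 60%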
# esBAF inh: Bmi1 luciferase reporter increase in mESCs, primary screen, esBAF inhibitor project, mouse ES cells, Bmi1 luciferase knock-in, single point; AID 602393, 2012; 350,000 compounds, 2% hits; reporter increase, % at 12.5 µM; 24 h; 100% = twice the neutral-well signal; in the data active = activation above about 40%; inconclusive = no clear call, values can overlap the other calls;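 also: 0% = median of the plate's neutral control wells and 100% = double that signal; a rise in the Bmi1 reporter signal indicates esBAF inhibition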
# C2C12 statin: suppressors of statin myotoxicity in C2C12 myotubes, primary screen, cell-based, single point, plate reader | C2C12 myotubes + simvastatin, ATP luminescence, 48 h; scaled: DMSO 0, geranylgeraniol control 100 | rescue of ATP level, % at 7.49 µM | 330,000 compounds, 0.78% hits | AID 602340, 2012;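 active = mean ATP rescue above about 67%, or every replicate alone reaching that limit, limit read from the data, passing the limit was not always enough; inconclusive = no clear call, values can overlap the other calls; inactive = mean under the limit and some replicate under it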;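 also: myotubes were challenged with 10 µM simvastatin during compound exposure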
# Active calls of the source: *; ? = inconclusive; . = no result shown.
SMILES,LMP1 NFkB inh,MITF act,Wnt bcat act,MITF TRPM1 inh,esBAF inh,C2C12 statin
Cc1ccc(/C=C/C(=O)Nc2nc3ccccc3[nH]2)cc1,-19,107*,28,-102,.,.
COc1ccc(C(=O)c2coc(-c3ccccc3C(=O)O)c2C(=O)O)cc1,-6,-7,.,6,.,.
COCC(C)n1c(C)cc(C(=O)COC(=O)c2oc3ccccc3c2C)c1C (stereo not drawn),10,11,.,-12,-23,73*
COC(=O)[C@@H]1[C@@H](CO)[C@@H]2Cn3c(ccc(-c4ccccc4F)c3=O)[C@@H]2N1Cc1cccnc1,.,.,.,.,-4,-8
Nc1ccc(Nc2nc(-c3cc4ccccc4oc3=O)cs2)cc1,5,12,3,-7,81*,22
O=C(O)c1cccc(CN2C(=O)SC(Nc3ccccc3)C2=O)c1 (stereo not drawn),-5,-4,3,5,5,-4
O=[N+]([O-])c1nn(-c2ccc3c(c2)OCCO3)n(O)c1=NC1CCCCCC1,-16,17,.,-19,15,55
O=C(O)CNS(=O)(=O)c1cccc2nsnc12,2,-2,-1,3,-2,-11
O=[N+]([O-])c1ccccc1NCCOc1ccccc1,-35,65,67*,-68,.,.
Clc1ccccc1OCCCOc1cccc2cccnc12,-22,.,17,-34,55*,-6
Cc1ccccc1CSCC(=O)Nc1ccccc1-c1ccccc1,4,17,0,-15,.,.
Oc1ccccc1CNc1ccc2c(c1)OCCO2,8,26,7,-24,-41,3
CN1CCc2c(sc(NC(=O)c3ccco3)c2C(N)=O)C1,-5,13,3,-12,-1,-4
Cc1nc(N2CCN(C(=O)c3ccco3)CC2)nc2c1C(=O)CCC2,-15,41,19,-42,41*,0
CCC1CCCCN1Cc1ccc(CNS(=O)(=O)c2ccc3c(c2)oc(=O)n3C)o1 (stereo not drawn),-1,.,20,5,14,-1
Cc1ccc(-c2nn(-c3ccccc3)cc2C(=O)Nc2ccc(C(=O)O)cc2)cc1,-3,32,5,-32,.,.
O=C(Nc1cccc(Br)c1)c1cc2ccccc2o1,-31,52,-3,-56,.,.
COc1ccc(-c2cc(=O)c3cc(C)ccc3[nH]2)cc1,-13,107*,45*,-104,4,9
COc1ccc(/C=C2\SC(=O)N(CCNC(=O)C3CSC4(C)CCC(=O)N34)C2=O)cc1 (stereo not drawn),-5,26,4,-28,.,0
CCCCCc1cc(=O)oc2c(C(CCN3CCCCC3)c3cc(OC)c(OC)c(OC)c3)c(OC)cc(OC)c12 (stereo not drawn),6,-87,-14,89*,-62,-44
CC(=O)Nc1ccc(N2C(=O)CSC2c2ccccc2[N+](=O)[O-])cc1 (stereo not drawn),-2,-8,-1,12,5,-1
C[C@@H]1CN([C@@H](C)CO)C(=O)c2cc(-c3cccnc3)cnc2O[C@H]1CN(C)Cc1ccccc1,.,.,.,.,.,-6
Cc1ccc(NC(=O)CSCc2nc3c(nnn3Cc3ccc(F)cc3)c(=O)[nH]2)c(C)c1,-5,-7,0,7,.,.
CC/C(=N\NC(=O)CSCc1ccc(Cl)cc1)c1ccc2c(c1)OCCO2,-3,8,.,-3,9,10
Cc1cccc(C)c1NC(=O)c1nc(S(=O)(=O)Cc2ccccc2)ncc1Cl,44*,-87,-13,91*,-55,135*
SMILES,LMP1 NFkB inh,MITF act,Wnt bcat act,MITF TRPM1 inh,esBAF inh,C2C12 statin
CSc1cccc(NC(=O)/C=C/c2ccccc2)c1,-13,.,28,-67,62*,-1
Cc1cc(C)c2cc(CN(Cc3ccco3)C(=S)NCC3CCCO3)c(=O)[nH]c2c1 (stereo not drawn),9,2,-2,-2,.,.
CCCCC(=O)NC(c1ccc(OC)c(OC)c1)c1c(O)ccc2ccccc12 (stereo not drawn),-9,-5,-3,1,.,.
CC(=O)N(c1nnc(-c2cccc(C)c2)s1)C1CCCC1,3,.,9,-57,52*,12
Cc1nnc(SCC(=O)c2ccc(Cl)cc2)n(N)c1=O,-49,14,43*,-14,.,.
CC1CC2=C(C(=O)O1)C(c1ccccc1)Nc1ccccc1N2 (stereo not drawn),4,-8,0,11,.,.
COc1ccc(C(=O)Nc2ccc(Cl)c(Cl)c2)c(OC)n1,-62,46,16,-47,66*,.
NC(=O)C1CC(=O)N(c2ccc(OCC(=O)Nc3ccccc3F)cc2)C1 (stereo not drawn),-13,68,34*,-73,29,3
CC(C)(O)C#Cc1ccc(C(=O)NCCC(=O)O)s1,1,3,2,2,.,.
O=C(Nc1ccccc1O)c1cc2cc(Br)ccc2oc1=O,-25,101*,?,-96,20,5
O=C(OCc1ccccc1)N(CCCCN(CCCNCc1ccccc1)C(=O)OCc1ccccc1)CCCNCc1ccccc1,-47,-97,-9,97*,.,.
O=C(c1ccco1)N(Cc1ccco1)c1ccc(O)cc1,4,0,.,-4,-6,118*
CSc1ccc(CNc2ccc(C)cc2)cc1,-29,59,.,-61,55*,9
COC(=O)[C@H](C)NC(=O)NC(C)CCc1ccccc1 (stereo partly drawn),-11,5,1,-3,-5,-11
CCC(N=c1cc(-c2ccc(OC)cc2)oc2ccc(C)cc12)C(=O)O (stereo not drawn),-6,53,47*,-45,.,.
Cc1ccc(-c2cc(C(=O)N3CCOCC3)c3cc(C)ccc3n2)cc1,-8,28,31*,-22,13,-3
Oc1ccccc1/C=N/Nc1nccnc1Cl,58*,.,5,-6,-29,-14
CCOC(=O)c1c2c(n(Cc3ccccc3)c1C)C(=O)C(=O)c1ccccc1-2,14,-103,-6,.,.,.
CSc1ccccc1NC(=O)c1cc(-c2ccc3c(c2)OCO3)on1,-20,66,11,-67,48*,1
